Rows were chosen to be rich in hits. Some 21% of all compounds tested hit in one or more screens of this group.
Pf growth 96h: P. falciparum growth inhibition at 96 hour, primary screen for plastid delayed-death inhibitors; Potency, µM (highest dose often 28.7 µM), usual class: inhibitors; P. falciparum luciferase reporter growth, 96 h; 320,000 compounds, 6.9% hits
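Infected RBCs, 2% Hct / 0.05% parasitemia final; luciferase-reporter P. falciparum; cpd 96 h, 37 C, 5% CO2; luciferase detection reagent; luminescence.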
Shiga inhibitor: inhibitors of Shiga toxin in Vero cells | Vero cells, Shiga toxin protein synthesis inhibition reporter | inhibition, % at 38.7 µM | 290,000 compounds, 9.2% hits | AID 2315; in the data active = inhibition mostly above about 28%, no sharp cut-off; inactive = mostly below about 43%
AMA1 RON2 block: disrupts binding of P. falciparum AMA1 to RON2. Potency, µM (doses to about 58.2 µM), usual class: inhibitors. AlphaScreen AMA1-biotinylated RON2 peptide binding. 360,000 compounds, 0.2% hits; also: nearly all actives have a fitted effect of over 45% in size
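AMA1 (3D7) with his tag at 25 nM final met compounds first, then biotinylated RON2 peptide at 25 nM; detection used donor plus acceptor beads, 10 µg/mL apiece, read by AlphaScreen after 30 min at room temperature.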
Pf growth 48h: P. falciparum growth inhibition at 48 hours (one generation); P. falciparum luciferase growth in erythrocytes, 48 h; Potency, µM (series often up to 28.7 µM), hits mostly inhibitors; 310,000 compounds, 5.9% hits
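Parasite viability was followed by luminescence of a genomically integrated firefly luciferase. Cultures held 0.1% parasitemia at 2% hematocrit (final), incubated under 5% CO2 at 37 C.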
Cycloheximide cs: affects cycloheximide protein synthesis inhibition readout, counter-screen; 300,000 compounds, 12% hits; cell reporter, cycloheximide protein synthesis inhibition counterscreen; max response, %; AID 2314; in the data active = max response mostly above about 13%, no sharp cut-off; inactive = mostly below about 14%; also: read at 38.3 µM for the half of the compounds with a filed dose
HCV inhibitor: blocks hepatitis C virus. Huh7.5.1 HCVcc-Cre infection, luciferase reporter, 44 h. 340,000 compounds, 3.4% hits. Potency, µM (series often up to 41.8 µM), most hits filed as inhibitors
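Reporter virus HCVcc-Cre (~0.5 moi) infects cells exposed to compound; seeding density 1,000 cells/well with 4 h settling beforehand. Luminescence, 15 sec read, taken 44 h post-infection following a 15 min RT substrate incubation.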
A number is an active result; . = inactive; ? = inconclusive; / = no result given; ! = not active in a repeat. Unless noted, calls follow the shape of the dose curve; as a rule, active = well fitted curve in the direction sought with a large enough effect; inconclusive = small, poorly fitted or top-dose-only effect, or another doubt; inactive = no such curve, though single readings can be large; an effect the other way counts as inactive or inconclusive.

SMILES | Pf growth 96h | Shiga inhibitor | AMA1 RON2 block | Pf growth 48h | Cycloheximide cs | HCV inhibitor
Cc1ccc2cc(C#N)c(SCC(=O)Nc3ccc4sc(C)nc4c3)nc2c1 | . | . | / | ? | . | .
Cc1cc(=O)oc2c(C)c(OC(C)C(=O)NCC3CCC(C(=O)O)CC3)ccc12 (centres undefined) | . | . | . | . | . | .
COc1ccc(CN2C(=O)C(CC(=O)NCC3CCCCC3)CC(C(=O)N3CCOCC3)=C2C)cc1 (centres undefined) | / | / | . | / | / | /
CCN(CC)C(=S)Nc1cc(C(=O)OC)ccc1C(=O)OC | ? | . | . | . | . | .
COc1ccc(-c2c(C)nn3c(-c4ccccc4)cc(C)nc23)cc1 | ? | . | . | . | . | 11.2µM
Cc1cc2c(=O)n(Cc3ccco3)c(SCC(=O)N3CCCc4ccccc43)nc2s1 | / | . | . | ? | 12 | ?
Cc1ccc(Cl)cc1S(=O)(=O)N1CCC(C(=O)NC2CCN(Cc3ccccc3)CC2)CC1 | . | . | . | 7.4µM | . | ?
O=C(NCCOc1ccccc1)C1CCC(=O)N(Cc2ccc(Cl)cc2)C1 (centres undefined) | ? | . | . | . | . | .
Cc1[nH]c2ccccc2c1C(=O)C(=O)NCc1nnnn1-c1ccc(F)c(F)c1 | / | / | . | / | / | /
O=C(/C=C/c1ccccc1)NNC(=O)c1cccs1 | . | . | . | . | 23.4 | .
CC1(c2cccc(Br)c2)NC(=O)N(CC(=O)N2CCc3ccccc32)C1=O (centres undefined) | ? | / | . | . | / | 10µM
O=C(Nc1ncccc1Cl)C1COc2ccccc2O1 (centres undefined) | / | 161 | . | . | 53 | .
CC(=O)N1CC(C)Oc2ccc(S(=O)(=O)NC(CC(=O)O)c3cc(C)ccc3C)cc21 (centres undefined) | 11.7µM | . | . | . | . | .
CCOC(=O)c1cn2nc(-c3ccc(OCC)cc3)cc2nc1C1CCN(C(=O)OC(C)(C)C)CC1 | ? | . | . | / | . | ?
CCN1C(=O)[C@H]2[C@@H](c3ccc(Cl)cc3)N3C(=O)CN(CC4CC4)C(=O)[C@@]3(Cc3ccccc3)[C@H]2C1=O | . | . | . | . | . | .
Cc1ccc(Cl)cc1N1CCN(C(=O)CCS(=O)(=O)c2ccc3c(c2)NC(=O)CO3)CC1 | . | . | . | . | . | 11µM
CN(C)Cc1c(O)ccc2cc(-c3nc4ccccc4n3C)c(=O)oc12 | . | . | . | . | 20.1 | .
COCCn1c(C)cc(C2=NNC(=Nc3ccccc3)SC2)c1C | . | . | . | ? | 23.4 | ?
O=C(COCc1cc(-c2ccc3c(c2)OCO3)on1)N1CCCCC1 | . | 76 | . | . | 68 | .
CC1CN(C(=O)c2ccc(COc3ccc(C(C)C)cc3)o2)CC(C)O1 (centres undefined) | . | 195 | . | . | 54 | .
Cc1ccc2c(Cl)c(C(=O)NCCc3ccccc3)sc2c1 | ? | 123.9 | . | . | 48.2 | .
CC(C)OCCCNC(=O)c1ccc2c(c1)NC(=O)c1ccccc1S2 | . | . | . | 3.7µM | . | ?
COc1ccc(NC(=S)Nc2ccc(C)c(Cl)c2)cc1OC | . | . | . | . | . | .
COc1cc(C(=O)OCC(=O)N2CCNC2=O)cc(Cl)c1OC | . | / | . | ? | / | .
C=CCCC(=O)N1C[C@H]2CCN(C)[C@H]2C[C@H]1c1ccc(Br)cc1 | / | / | . | / | / | /
SMILES | Pf growth 96h | Shiga inhibitor | AMA1 RON2 block | Pf growth 48h | Cycloheximide cs | HCV inhibitor
O=C1C2CC=C(Cl)CC2C(=O)N1CCc1c[nH]c2ccccc12 (centres undefined) | ? | 47 | . | ? | 22 | .
CCCCn1nnnc1C(c1ccccc1)N1CCN(c2cc(C)ccc2C)CC1 (centres undefined) | / | / | . | / | / | /
CC1=NNC(=O)C1CCC(=O)N/N=C/c1ccco1 (centres undefined) | ? | . | . | . | . | .
COC(=O)c1cc(NC(=O)C(C)c2ccc(CC(C)C)cc2)ccc1O (centres undefined) | ? | . | . | ? | . | 11µM
Oc1c(Cl)cc(Cl)c2cccnc12 | 4.3µM! | . | . | 8.5µM | . | .
COc1cc2cc3c(N)c(C(=O)NCc4ccco4)sc3nc2cc1OC | . | 54 | . | ? | 16 | ?
Cc1ccccc1NC(=O)c1ccc2snnc2c1 | . | . | . | . | . | .
CCOc1ccccc1NC(=O)C1CCCN1C(=O)OCc1ccccc1 (centres undefined) | 9.3µM | . | . | . | . | ?
CCNC(=O)C(=O)N/N=C/c1cc([N+](=O)[O-])ccc1O | 10µM | . | . | ? | . | .
Clc1ccc2nc(C3CCN(Cc4nnnn4C4CCCCC4)CC3)[nH]c2c1 | . | . | . | 11.7µM | . | .
O=C(Nc1cc(C(F)(F)F)ccc1-n1cncn1)c1ccc([N+](=O)[O-])o1 | ? | / | . | ? | / | ?
O=C(c1cccc(F)c1)N1CCc2ccccc21 | / | . | . | . | . | ?
C=CCn1c(N)c(C(=O)NCCC2=CCCCC2)sc1=S | . | 106 | . | . | 49 | .
OC[C@@H]1CN(Cc2ccco2)C[C@H](n2cnc3c(NCc4ccncc4)ncnc32)O1 | / | / | . | / | / | /
Cc1cc(C)c(C(=O)CSc2nnc(N)s2)c(C)c1 | . | . | . | . | . | .
CCn1c(=O)c2cc(C(=O)NCCC(C)C)sc2c2ccccc21 | . | . | . | ? | . | .
CC(C)(C)C(=O)/C=c1\[nH]c(=O)/c(=C\c2ccccc2F)s1 | . | . | . | . | . | ?
O=C(NCCc1cccs1)Nc1ccc2nc([C@@H]3O[C@H](CO)[C@@H](O)[C@H]3O)[nH]c2c1 | / | / | . | / | / | /
CCn1cc([N+](=O)[O-])c(C(=O)N2N=C(c3ccc(Cl)c(Cl)c3)CC2c2ccccc2O)n1 (centres undefined) | ? | . | . | 3.7µM | . | ?
N/C(=N\OC(=O)N1c2ccccc2Sc2ccccc21)c1ccccc1 | ? | . | . | ? | . | .
CCCOc1ccc(C(=O)Nc2ccc3c(c2)OCCO3)cc1 | . | 73 | . | . | 36 | ?
CC(C)Cc1nnc(NC(=O)CN2C(=O)NC3(CC(C)CC(C)(C)C3)C2=O)s1 (centres undefined) | 16.5µM | / | . | ? | / | .
COc1ccc(NC(=O)C2CCCCN2N)cc1OC (centres undefined) | . | . | . | . | . | .
CN(C)CCNc1ccc(-c2nn(C)c(=O)c3ccccc23)cc1[N+](=O)[O-] | . | . | . | . | . | ?
CCC(C)c1ccc(S(=O)(=O)N2CCN(C(=O)c3ccc(Cl)c(S(=O)(=O)N4CCOCC4)c3)CC2)cc1 (centres undefined) | / | / | . | / | / | ?
SMILES | Pf growth 96h | Shiga inhibitor | AMA1 RON2 block | Pf growth 48h | Cycloheximide cs | HCV inhibitor
O=C(CC1OC(=O)c2ccccc21)Nc1ccc(Cl)c(S(=O)(=O)N2CCCCC2)c1 (centres undefined) | . | / | . | . | / | ?
C[C@H](NC(N)=O)C(=O)Nc1ccc2c(c1)OCO2 | . | . | . | . | 23 | .
O=C(NCCCN1CCCCC1)c1ccc2c(c1)NC(=O)c1ccccc1S2 | ? | . | . | ? | . | 10µM
CCC(=NCc1ccco1)c1c(O)n(C2CCCCC2)c(=O)[nH]c1=O | ? | . | . | ? | . | .
O=C(CSc1nc2ccccc2[nH]1)NCc1ccc(F)cc1 | . | . | . | ? | . | .
O=C(c1ccc2[nH]ccc2c1)N1CCCC(Nc2ccccc2)C1 (centres undefined) | . | . | . | . | . | .

Screens (PubChem BioAssay)
